The whole screen tested about 310,000 compounds, of which about 14,000 (4.5%) showed an effect of 50% or more. The effect is printed as a negative number. This excerpt belongs to a sample that is enriched for strong results.
Target: human ether-à-go-go-related gene (hERG) potassium channel (human, UniProt Q12809)
Assay: primary screen, population patch clamp on CHO cells stably expressing hERG; higher = less effect of the substance
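Also: peak tail current of the secondary pulse compared with the same well before compound.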

human ether-à-go-go-related gene (hERG) potassium channel, sequence (Q12809 whole entry, looked up): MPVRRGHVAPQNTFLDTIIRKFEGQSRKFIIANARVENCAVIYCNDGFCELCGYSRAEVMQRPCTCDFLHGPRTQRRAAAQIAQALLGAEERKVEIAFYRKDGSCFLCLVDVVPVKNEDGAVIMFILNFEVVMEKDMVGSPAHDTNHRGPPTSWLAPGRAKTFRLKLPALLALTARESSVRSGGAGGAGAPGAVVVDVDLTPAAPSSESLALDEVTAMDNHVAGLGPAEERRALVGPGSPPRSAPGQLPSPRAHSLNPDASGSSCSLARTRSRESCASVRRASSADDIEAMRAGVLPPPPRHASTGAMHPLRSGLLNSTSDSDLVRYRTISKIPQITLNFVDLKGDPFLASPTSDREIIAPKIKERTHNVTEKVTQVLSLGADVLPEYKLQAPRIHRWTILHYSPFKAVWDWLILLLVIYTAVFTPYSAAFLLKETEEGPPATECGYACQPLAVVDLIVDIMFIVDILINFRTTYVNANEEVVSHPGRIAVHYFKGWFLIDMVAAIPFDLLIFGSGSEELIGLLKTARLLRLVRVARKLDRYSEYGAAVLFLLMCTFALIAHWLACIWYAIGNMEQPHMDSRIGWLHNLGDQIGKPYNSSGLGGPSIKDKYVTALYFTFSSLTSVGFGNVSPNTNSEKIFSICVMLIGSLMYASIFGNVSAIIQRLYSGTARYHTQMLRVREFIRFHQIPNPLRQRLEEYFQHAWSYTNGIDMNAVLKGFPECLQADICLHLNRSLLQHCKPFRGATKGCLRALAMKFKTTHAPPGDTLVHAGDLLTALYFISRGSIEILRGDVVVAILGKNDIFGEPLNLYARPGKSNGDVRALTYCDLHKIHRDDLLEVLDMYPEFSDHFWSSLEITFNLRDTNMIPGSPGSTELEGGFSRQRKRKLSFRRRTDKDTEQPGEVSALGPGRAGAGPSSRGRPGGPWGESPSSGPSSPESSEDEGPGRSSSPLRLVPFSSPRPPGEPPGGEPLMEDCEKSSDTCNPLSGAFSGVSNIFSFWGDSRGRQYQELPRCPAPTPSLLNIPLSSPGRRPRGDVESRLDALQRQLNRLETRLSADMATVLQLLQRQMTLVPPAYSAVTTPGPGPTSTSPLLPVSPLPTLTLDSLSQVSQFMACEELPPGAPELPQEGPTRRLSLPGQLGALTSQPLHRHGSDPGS

**Q.** Which “hERG current change (%, negative = inhibition) at 10uM” value does the source give for `O=C(O)C(=O)O.c1csc(-c2nnc(N3CCCCCC3)c3ccccc23)c1` here?
**A.** Its value is -20.9%.

**Q.** How did the “hERG current change (%, negative = inhibition) at 10uM” value turn out when `CCOC(=O)C1CCCCN1Cc1cn[nH]c1-c1ccc(F)cc1F` (centres unmarked) was run?
**A.** Its value is 1.06%.

**Q.** For `O=C(C[n+]1ccc(C(=O)N/N=C/c2ccc(Br)cc2)cc1)c1ccccc1.[Br-]`, which “hERG current change (%, negative = inhibition) at 10uM” value is on record?
**A.** The value was -63.6%.

**Q.** For `CCCCCc1cc(=O)oc2c(C(CCN3CCN(c4ccccc4)CC3)c3ccc4c(c3)OCO4)c(OC)cc(OC)c12` (centres unmarked), which “hERG current change (%, negative = inhibition) at 10uM” value is on record?
**A.** Its value is 18.7%.

**Q.** Which “hERG current change (%, negative = inhibition) at 10uM” value does the source give for `COc1ccc(N2CC(C(=O)Nc3ccc([N+](=O)[O-])cc3Br)CC2=O)cc1` (centres unmarked) here?
**A.** The value was -69%.

**Q.** Which “hERG current change (%, negative = inhibition) at 10uM” value does the source give for `COc1ccc(C(CNC(=O)c2ccc(Cl)c(S(=O)(=O)N3CCCC3)c2)N2CCCC2)cc1` (centres unmarked) here?
**A.** Its value is -57.6%.

**Q.** With `CCC(Sc1nnc(C)c(=O)[nH]1)C(=O)Nc1cccc2ccccc12` (centres unmarked) as the compound, how does the “hERG current change (%, negative = inhibition) at 10uM” value read?
**A.** The value was 10%.

**Q.** Which “hERG current change (%, negative = inhibition) at 10uM” value does the source give for `CC(C)C(NC(=O)c1ccco1)C(=O)NCC(c1ccco1)N(C)C` (centres unmarked) here?
**A.** The value was 12.5%.

**Q.** `c1ccc(N=Nc2ccc3cccccc2-3)cc1` was tested. Which “hERG current change (%, negative = inhibition) at 10uM” value did it give?
**A.** Its value is 8.38%.

**Q.** Which “hERG current change (%, negative = inhibition) at 10uM” value does the source give for `CCC1CCc2c(sc(NC(=O)C3c4ccccc4Oc4ccccc43)c2C(N)=O)C1` (centres unmarked) here?
**A.** Its value is 2.02%.

**Q.** How did the “hERG current change (%, negative = inhibition) at 10uM” value turn out when `CC(C)C(C(=O)Nc1ccccc1F)N1C(=O)c2ccccc2C1=O` (centres unmarked) was run?
**A.** Its value is -3.78%.

**Q.** With `Cc1cc(C(=O)OCC(=O)Nc2ccc(F)cc2)c(C)n1C1CC1` as the compound, how does the “hERG current change (%, negative = inhibition) at 10uM” value read?
**A.** The value was 5.51%.

**Q.** For `CCOc1ccc(CCN2C(=O)c3ccc(C(=O)O)cc3C2=O)cc1OCC`, which “hERG current change (%, negative = inhibition) at 10uM” value is on record?
**A.** Its value is -3.15%.

**Q.** `COc1ccccc1OCCNCC(O)COc1cccc2[nH]c3ccccc3c12` (centres unmarked) was tested. Which “hERG current change (%, negative = inhibition) at 10uM” value did it give?
**A.** Its value is -65.6%.

**Q.** For `COc1ccc(NS(=O)(=O)c2ccc(C(=O)N3CCN(Cc4ccccc4)CC3)cc2)cc1`, which “hERG current change (%, negative = inhibition) at 10uM” value is on record?
**A.** Its value is -17.1%.

**Q.** For `COc1ccc(Nc2nc(N3CCN(S(C)(=O)=O)CC3)nc3ccccc23)c(OC)c1`, which “hERG current change (%, negative = inhibition) at 10uM” value is on record?
**A.** Its value is -22.7%.

**Q.** With `CCn1cc(C(=O)NCC2CCCO2)c2cc(OC)c(OC)cc2c1=O` (centres unmarked) as the compound, how does the “hERG current change (%, negative = inhibition) at 10uM” value read?
**A.** Its value is 19.4%.

**Q.** With `C/C=C/n1ccnc1CC(O)(c1ccccc1)c1ccc(C)cc1` (centres unmarked) as the compound, how does the “hERG current change (%, negative = inhibition) at 10uM” value read?
**A.** The value was -22.5%.

**Q.** With `CCN1CCN(CCNC(=O)c2ccc3c(c2)N(Cc2ccc(F)cc2)C(=O)/C(=C/c2ccccc2)S3)CC1` as the compound, how does the “hERG current change (%, negative = inhibition) at 10uM” value read?
**A.** The value was -42.7%.

**Q.** With `CCOCCCNC(=S)Nc1cc(C)cc(C)c1` as the compound, how does the “hERG current change (%, negative = inhibition) at 10uM” value read?
**A.** Its value is 11%.

**Q.** Which “hERG current change (%, negative = inhibition) at 10uM” value does the source give for `CC(CNC(=O)Cn1ccc2cc(S(=O)(=O)N3CCCC3)ccc21)c1ccccc1` (centres unmarked) here?
**A.** The value was -9.17%.

**Q.** With `COc1cc(/C=N/NC(=O)CCOc2ccccc2C)cc(Br)c1O` as the compound, how does the “hERG current change (%, negative = inhibition) at 10uM” value read?
**A.** The value was -16.4%.

**Q.** With `C=CCn1c(SCc2cccc(OC)c2)nnc1-c1ccncc1` as the compound, how does the “hERG current change (%, negative = inhibition) at 10uM” value read?
**A.** Its value is -15.5%.

**Q.** `COc1ccc(C(=O)C2CCCN(Cc3ccc4c(c3)OCCO4)C2)cc1F` (centres unmarked) was tested. Which “hERG current change (%, negative = inhibition) at 10uM” value did it give?
**A.** The value was -74.7%.

**Q.** `O=[N+]([O-])c1cc(S(=O)(=O)N2CCOCC2)ccc1OCc1cccc(Cl)c1` was tested. Which “hERG current change (%, negative = inhibition) at 10uM” value did it give?
**A.** Its value is 1.31%.

**Q.** `S=C(NC1CC1)N1CCN(c2ccc(Cl)cc2)CC1` was tested. Which “hERG current change (%, negative = inhibition) at 10uM” value did it give?
**A.** The value was 1.76%.

**Q.** Which “hERG current change (%, negative = inhibition) at 10uM” value does the source give for `Cc1cccc(C)c1NC(=O)CN1CCN(CC(=O)c2cc(C)n(C3CC3)c2C)CC1` here?
**A.** Its value is -12.4%.

**Q.** How did the “hERG current change (%, negative = inhibition) at 10uM” value turn out when `O=c1c2ccccc2ncn1-c1ccc(Cl)cc1[N+](=O)[O-]` was run?
**A.** Its value is -4.65%.

**Q.** How did the “hERG current change (%, negative = inhibition) at 10uM” value turn out when `COc1ccc(N2Cc3ccccc3C2)cc1Cl` was run?
**A.** The value was -59.9%.

**Q.** With `O=S(=O)(c1cc(Cl)ccc1Cl)N1CCN(Cc2ccco2)CC1` as the compound, how does the “hERG current change (%, negative = inhibition) at 10uM” value read?
**A.** Its value is -54.1%.

**Q.** Which “hERG current change (%, negative = inhibition) at 10uM” value does the source give for `CCCNC(=O)c1csc(Nc2cccc3ccccc23)n1` here?
**A.** Its value is -30%.

**Q.** With `Cl.O=C(CNCC1CCCCC1)Nc1ccc(OC(F)(F)F)cc1` as the compound, how does the “hERG current change (%, negative = inhibition) at 10uM” value read?
**A.** Its value is -62.4%.

**Q.** With `COc1ccc(CN2CCCCCC2)cc1` as the compound, how does the “hERG current change (%, negative = inhibition) at 10uM” value read?
**A.** Its value is -10.9%.

**Q.** `CCOc1ccc2nc(NC(=O)CSc3nnc(-c4ccncc4)n3CC3CCCO3)sc2c1` (centres unmarked) was tested. Which “hERG current change (%, negative = inhibition) at 10uM” value did it give?
**A.** The value was 3.71%.

**Q.** How did the “hERG current change (%, negative = inhibition) at 10uM” value turn out when `COc1cc(OC)cc(C(=O)NCC(=O)OCC(=O)C(C)(C)C)c1` was run?
**A.** Its value is 16.6%.

**Q.** With `CCOC(=O)c1sc(N(Cc2ccccc2)C(=O)COC(=O)c2cnccn2)nc1C` as the compound, how does the “hERG current change (%, negative = inhibition) at 10uM” value read?
**A.** Its value is 0.26%.

**Q.** Which “hERG current change (%, negative = inhibition) at 10uM” value does the source give for `Cn1nnnc1SCC(=O)Nc1nn(-c2ccccc2)nc1C(N)=O` here?
**A.** Its value is -13.8%.

**Q.** Which “hERG current change (%, negative = inhibition) at 10uM” value does the source give for `O=C(CSc1nc2ccccc2c(=O)n1Cc1ccc(F)cc1)NCc1cccs1` here?
**A.** The value was -14%.

**Q.** With `Cc1ccc(C(c2nnnn2CS(=O)(=O)c2ccc(C)cc2)N2CCC(C(N)=O)CC2)cc1` (centres unmarked) as the compound, how does the “hERG current change (%, negative = inhibition) at 10uM” value read?
**A.** The value was -55.1%.

**Q.** For `Cc1ccc(OC(C)C(=O)Nc2ccccc2C(=O)N2CCN(C)CC2)cc1` (centres unmarked), which “hERG current change (%, negative = inhibition) at 10uM” value is on record?
**A.** The value was -5.11%.

**Q.** For `COc1ccc(S(=O)(=O)Cc2ccc(C(=O)N3CCN(c4ncccn4)CC3)o2)cc1`, which “hERG current change (%, negative = inhibition) at 10uM” value is on record?
**A.** Its value is -16.8%.

**Q.** For `Cc1ccc(-c2cc(C(=O)N3CCOCC3)c3ccccc3n2)cc1`, which “hERG current change (%, negative = inhibition) at 10uM” value is on record?
**A.** Its value is -3.91%.

**Q.** With `O=C(CSc1ccc(-c2ccco2)nn1)Nc1cccc(F)c1` as the compound, how does the “hERG current change (%, negative = inhibition) at 10uM” value read?
**A.** Its value is -55.2%.

**Q.** For `COCCCNC(=O)CN1CCN(Cc2ccc(Cl)cc2)C1=O`, which “hERG current change (%, negative = inhibition) at 10uM” value is on record?
**A.** Its value is 1.74%.

**Q.** With `COc1cccc(CN2CC(C(=O)N(C)Cc3ccnc4ccccc34)CCC2=O)c1` (centres unmarked) as the compound, how does the “hERG current change (%, negative = inhibition) at 10uM” value read?
**A.** Its value is -10.2%.

**Q.** With `O=C(O)/C=C/C(=O)N1CCN(c2ccccc2F)CC1` as the compound, how does the “hERG current change (%, negative = inhibition) at 10uM” value read?
**A.** Its value is 7.85%.

**Q.** With `O=C(CCN1CCN(C(c2ccccc2)c2ccccc2)CC1)N/N=C/c1ccc(O)cc1` as the compound, how does the “hERG current change (%, negative = inhibition) at 10uM” value read?
**A.** Its value is -54.8%.

**Q.** `CCN(Cc1nc2ccccc2c(=O)[nH]1)Cc1cc(=O)oc2cc(OC)ccc12` was tested. Which “hERG current change (%, negative = inhibition) at 10uM” value did it give?
**A.** The value was -51.1%.

**Q.** `O=S(=O)(Cc1ccccc1)Nc1ccc(S(=O)(=O)N2CCCC2)cc1` was tested. Which “hERG current change (%, negative = inhibition) at 10uM” value did it give?
**A.** The value was 5.25%.

**Q.** With `CC(=O)Nc1ccc(C(=O)OCCC(C)C)cc1` as the compound, how does the “hERG current change (%, negative = inhibition) at 10uM” value read?
**A.** The value was -17.4%.

**Q.** With `CCC(C)(C)n1nnnc1C(c1ccccc1)N1CCN(Cc2ccccc2)CC1` (centres unmarked) as the compound, how does the “hERG current change (%, negative = inhibition) at 10uM” value read?
**A.** Its value is -32%.

**Q.** Which “hERG current change (%, negative = inhibition) at 10uM” value does the source give for `O=C(Cc1cccs1)N1CCN(c2nc(-c3ccc(Cl)cc3)cs2)CC1` here?
**A.** Its value is -8.73%.

**Q.** How did the “hERG current change (%, negative = inhibition) at 10uM” value turn out when `O=C(COc1ccccc1-c1ccccc1)NN=C1CCCC1` was run?
**A.** The value was -6.03%.

From article PMC4336329 (PLoS ONE, 2015)
